Inhibition data for 10 molecules are collected here from ChEMBL document CHEMBL1157539, “Thousands of chemical starting points for antimalarial lead identification” (Nature, 2010).

Common to all, as to format: functional
Assay [1] concerns Plasmodium falciparum. Put plainly: GSK_TCMDC: Inhibition of Plasmodium falciparum 3D7 in whole red blood cells, using parasite LDH activity as an index of growth. Test compounds present at 2uM.
Assay [2] has as its system Plasmodium falciparum. Put plainly: GSK_TCMDC: Inhibition of Plasmodium falciparum Dd2 in whole red blood cells, using parasite LDH activity as an index of growth. Test compounds present at 2uM.
The subject of the next assay is HepG2. Put plainly: GSK_TCMDC: Percent inhibition of human HepG2 cell line. Test compounds present at 10uM.

The structures appear in SMILES notation.

`CCN(CC)Cc1ccc2c(=O)cc(CCc3cccc(F)c3F)n(CC(=O)N(Cc3ccc(-c4ccc(C(F)(F)F)cc4)cc3)C(C)C)c2c1.O=C(O)C(O)C(O)C(=O)O`: the Inhibition (in general, how much of the control response was suppressed) amounted to 100% with Plasmodium falciparum [1], 63% in the assay on Plasmodium falciparum [2] and 82% in the assay with HepG2.
For `Cc1cc(C)c2ncc(C(=O)O)c(O)c2c1` the same measures were 93%, 60% and 0%.
Regarding `CCOP(=O)(OCC)c1ccc(OC)c(-c2ccc[nH]2)c1`, the Inhibition with Plasmodium falciparum [1] is 95%; in the assay with Plasmodium falciparum [2], 10%; in the assay on HepG2, 0%.
As for `CCC(C)NC(=O)Cn1c2ncccc2c(=O)n1-c1ccc(C)cc1` (stereo not given), the values for the Inhibition in the assay on Plasmodium falciparum [1], in the assay on Plasmodium falciparum [2] and in the assay on HepG2 were 95%, 63% and 4%, respectively.
Consider `CC(C)CN(C)c1ncnc2c1nc(-c1cncc(C#N)c1)n2CCNCc1ccccc1.O=C(O)C(F)(F)F`, for which the values for the Inhibition with Plasmodium falciparum [1], in the assay on Plasmodium falciparum [2] and in the assay with HepG2 were 86%, 2% and 4%, respectively.
For `Cc1c(C(=O)Nc2cc(Sc3ccc(F)cc3)cc([N+](=O)[O-])c2)sc2ncn(Cc3cccc(F)c3)c(=O)c12`, in that order: 100%, 53% and 0%.
As for `COc1ccc(O)c(-c2sc(N=C(N)N)nc2-c2ccccc2)c1`, the Inhibition with Plasmodium falciparum [1] amounted to 100%; with Plasmodium falciparum [2], 96%; in the assay on HepG2 it was 2%.
For the molecule `Cc1ccccc1C1CCN(c2ccc(C(=O)Nc3ccccc3)cn2)CC1.O=C(O)C(F)(F)F`, the values for the Inhibition in the assay on Plasmodium falciparum [1], with Plasmodium falciparum [2] and in the assay on HepG2 were 95%, 94% and 53%, respectively.
For `CC(=O)Nc1ccc(S(=O)(=O)Nc2ccc(Nc3nc(C)cc(N4CCCCC4)n3)cc2)cc1` the same measures were 89%, 54% and 23%.
On to `N#Cc1ccc(CN2CCC(Oc3ccc(NC(=O)c4ccco4)cc3Cl)CC2)cc1.O=C(O)C(F)(F)F`, for which the values for the Inhibition in the assay with Plasmodium falciparum [1], with Plasmodium falciparum [2] and with HepG2 were 95%, 96% and 7%, respectively.
